Only some compounds are listed: those with a hit (about 3% of all), similar ones and a draw of the others.
C2C12 statin: suppression of simvastatin myotoxicity; C2C12 myotubes + simvastatin, ATP luminescence, 48 h; scaled: DMSO 0, geranylgeraniol control 100; rescue of ATP level, % at 7.49 µM; hit rate 0.78% among 330,000; AID 602340;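 active = mean ATP rescue above about 67%, or every replicate alone reaching that limit, limit read from the data, passing the limit was not always enough; inconclusive = no clear call, values can overlap the other calls; inactive = mean under the limit and some replicate under it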;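 note: myotubes were challenged with 10 µM simvastatin during compound exposure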
MITF TRPM1 HTS: increases MITF-driven TRPM1 promoter luciferase signal; SK-MEL-5 TRPM1-promoter luciferase, 24 h; % of positive control, neutral wells = 0; activation, % at 12.5 µM; hit rate 0.75% among 300,000;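 active = mean activation of at least 80% with every replicate also reaching 80%; inconclusive = mean reaches 80% but some replicate falls short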;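 note: 0% = neutral control wells and 100% = parthenolide positive control wells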
esBAF inh: SWI/SNF esBAF complex inhibition | mouse ES cells, Bmi1-luciferase knock-in reporter, 24 h; 100% = twice the neutral-well signal | hit rate 2% among 350,000 | AID 602393 | reporter increase, % at 12.5 µM; in the data active = activation above about 40%; inconclusive = no clear call, values can overlap the other calls;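 note: 0% = median of the plate's neutral control wells and 100% = double that signal; a rise in the Bmi1 reporter signal indicates esBAF inhibition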
Wnt bcat act: activates Wnt/beta-catenin signaling in a reporter cell assay | hit rate 1.2% among 300,000 | AID 743398 | activation, % at 9.35 µM | activator, plate reader; in the data active = activation above about 30%, passing the limit was not always enough; inconclusive = no clear call, values can overlap the other calls;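 note: 0% = neutral control wells and 100% = positive control wells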
* hit, by the source's call; ? = inconclusive; / = not tested or not shown.

SMILES | C2C12 statin | MITF TRPM1 HTS | esBAF inh | Wnt bcat act
O=C(/C=C/c1ccccc1Cl)Nc1cccc(O)c1 | / | 54 | / | 54*
COc1cc(C)ccc1OCc1cc(C(=O)N2CCCCCC2)no1 | 9 | 29 | 26 | 9
CO[C@@H]1CN(C)C(=O)c2ccc(NS(=O)(=O)CC(F)(F)F)cc2OC[C@H](C)N(C)C[C@H]1C | -8 | / | 3 | /
O=C(C[C@@H]1CC[C@H]2[C@@H](COC[C@H](O)CN2C(=O)Nc2cc(Cl)cc(Cl)c2)O1)N1CCCCC1 | -8 | / | 1 | /
CCN(CC)C(=O)c1scc2c1OCCO2 | 120* | 11 | -2 | /
C[C@H](CO)N1C[C@H](C)[C@@H](CN(C)CC2CC2)Oc2cc(-c3cncnc3)ccc2S1(=O)=O | -19 | / | -11 | /
Cc1ccn2cc(-c3cccc(NC(=O)C(C)C)c3)nc2c1 | / | 34 | / | -1
CSc1ccccc1OCc1cc(C(=O)N(C)Cc2ccc(C)o2)no1 | 13 | 99* | 75* | 18
Nc1[nH]n(-c2ccccc2)c(=O)c1N=Nc1ccccc1 | 6 | 75 | 54* | 55*
CCOC(=O)C(C)On1c(-c2ccc(Cl)cc2)nc2ccc([N+](=O)[O-])cc21 (stereo unspecified) | / | 58 | / | /
C[C@@H]1CN([C@H](C)CO)C(=O)c2cccc(NC(=O)C3CCOCC3)c2O[C@@H]1CN(C)Cc1ccc(C(=O)Nc2ccccc2N)cc1 | 110* | / | -25 | /
COC(=O)C1C(=O)c2c([nH]c(C(=O)OC3CCCCC3)c2C)CC1C (stereo unspecified) | -33 | 94* | 63* | ?
CC(C)(C)c1ccc(OCCCC(=O)N2CCOCC2)cc1 | -10 | 44 | 66* | 14
C[C@H]1CN([C@@H](C)CO)C(=O)c2cc(C#CCc3ccccc3)cnc2O[C@H]1CN(C)C(=O)Cc1cccnc1 | 3 | / | -8 | /
C[C@H](CO)N1C[C@H](C)[C@@H](CN(C)C(=O)Nc2ccccc2)Oc2c(NC(=O)Nc3cccc4ccccc34)cccc2C1=O | 16 | / | -3 | /
Cc1cc2c(cc1C)CN(c1ccccc1)C2 | -7 | 96* | 48* | 49*
O=C(O)c1cc(/C=C/C(=O)c2cc(F)ccc2O)c2c(c1)COCO2 | / | 0 | / | 3
Cc1ccc(SCCC(=O)N2CCC(C(N)=O)CC2)cc1 | -7 | 9 | 11 | 5
C[C@@H]1CN([C@@H](C)CO)C(=O)Cc2cc(NS(=O)(=O)c3ccc(F)cc3)ccc2O[C@H]1CN(C)C(=O)Nc1ccc2c(c1)OCO2 | 8 | / | 4 | /
Cc1cc(C)cc(NC(=O)N2CCc3ccccc3C2)c1 | 8 | 75 | 45* | 12
O=C1Nc2ccccc2S/C1=C/c1cccs1 | / | / | / | 34*
C[C@@H]1CN([C@@H](C)CO)S(=O)(=O)c2ccc(C#Cc3ccccn3)cc2O[C@@H]1CN(C)C(=O)C1CC1 | 10 | / | -4 | /
COc1cccc(NC(=O)N2C[C@@H](O)COC[C@@H]3O[C@@H](CC(=O)NCc4ccccc4F)CC[C@H]32)c1 | 4 | / | 0 | /
CNc1ccc(Br)cc(C(=O)/C=C/c2cc(OC)ccc2OC)c1=O | 26 | -49 | -5 | -5
CNC(=O)c1cc2c(s1)CCCCCC2 | -16 | 8 | -3 | /
SMILES | C2C12 statin | MITF TRPM1 HTS | esBAF inh | Wnt bcat act
CCc1sc(C(=O)Nc2cccnc2)cc1Br | 6 | 44 | 50* | 9
c1ccc(OCCOc2ncnc3ccccc23)cc1 | -2 | ? | 51* | /
COC(=O)c1ccc(NC(=S)Nc2ccccn2)cc1 | -3 | 112* | 58* | /
O=c1oc2ccccc2c(Nc2cccc(O)c2)c1[N+](=O)[O-] | 132* | -20 | 0 | -3
COc1cccc2cc(NC(=O)C3CCCCC3)c(=O)oc12 | -16 | 110* | 23 | /
C[C@H]1CN([C@@H](C)CO)S(=O)(=O)c2ccc(C#Cc3ccccc3F)cc2O[C@H]1CN(C)C(=O)c1ccc2c(c1)OCO2 | 28 | / | 19 | /
CCOc1cc(C2NN=C(c3ccc(C)cc3)S2)ccc1O (stereo unspecified) | / | 68 | / | 63*
Cc1cccc(C#Cc2ccccc2)n1 | -1 | 76 | 11 | 67*
CCC(C)[C@H]1COCCS(=O)(=O)N1Cc1ccc(Br)cc1 (stereo partly specified) | 117* | -2 | -3 | -1
O=C(COc1ccc2ccccc2c1)Nc1nc2ccccc2[nH]1 | -2 | -1 | -8 | /
CCOc1ccc(/C=N/Nc2ccccn2)cc1OC | / | 58 | / | 14
COC(=O)Cn1c(SCc2ccccc2)nc2ccccc21 | 8 | 41 | 49* | /
Cc1ccc(-n2nnc(-c3nccs3)n2)cc1 | -36 | -56 | -73 | -5
CN1C(=O)c2cc(NC(=O)c3cccc(F)c3)ccc2OC[C@@H]2O[C@@H](CC(=O)NCc3ccccc3)CC[C@H]21 | -10 | / | -2 | /
Cc1ccc(-c2cc3nc(C)cc(C)n3n2)cc1 | -3 | 16 | 60* | 16
CCOC(=O)C1(C)C=C(Nc2cccc(OC)c2)C(=O)N1c1ccccc1 (stereo unspecified) | / | / | / | 43*
COC(=O)c1cc(Br)c(=O)n(CCN(C(C)C)C(C)C)c1 | 13 | -12 | -6 | /
CCN(C(=O)c1cnc(N2CCN(c3ncccn3)CC2)c2ccccc12)c1cccc(Cl)c1 | 110* | -17 | -1 | /
C=CCNC(=S)NNc1nc2c(c(=O)[nH]1)C1(CCCC1)Cc1ccccc1-2 | / | 0 | / | 52*
CCCCn1cnc2c(SCc3cccc(F)c3)nc(N)nc21 | 1 | 20 | / | 0
CCOc1ccccc1NC(=O)Cn1cnc2c(cnn2-c2ccc(C)c(C)c2)c1=O | 132* | -7 | -9 | /
O=C(Nc1ccc(N2CCCCC2)c(Cl)c1)c1ccc2c(c1)OCCO2 | / | / | 52* | 14
C[C@@H]1CN([C@H](C)CO)C(=O)c2cc(NC(=O)Nc3cccc4ccccc34)ccc2O[C@@H](C)CCCCO[C@@H]1CN(C)C(=O)NC1CCCCC1 | 74* | / | 6 | /
CC(O)CNc1ncnc2cc(-c3ccc(F)cc3)sc12 (stereo unspecified) | -1 | ? | 54* | 12
CCS(=O)(=O)Nc1ccc2c(c1)C(=O)N(C)[C@H]1CC[C@H](CC(=O)Nc3ccc(Cl)cc3)O[C@@H]1CO2 | 11 | / | -1 | /
SMILES | C2C12 statin | MITF TRPM1 HTS | esBAF inh | Wnt bcat act
Cc1ccc(NC(=O)c2ccc3c(c2)CCN3S(C)(=O)=O)cc1 | -8 | / | 66* | 45*
CCOC(=O)[C@H]1[C@H]2COc3ccc(Cl)cc3[C@@H]2N2C(=O)c3ccccc3NC(=O)[C@@]12C | 135* | 5 | 5 | -2
CNC(=O)NC(=O)COC(=O)c1n[nH]c2ccccc12 | -6 | 6 | 1 | 5
O=C(Nc1ccc(Cl)cn1)c1ccc2ccccc2n1 | 2 | 45 | 10 | /
CCOC(=O)c1ccc(NC(=O)N2CCc3ccccc3C2)cc1 | 5 | 22 | 9 | 4
C[C@H]1CN([C@@H](C)CO)C(=O)c2cccc(NC(=O)Nc3ccc(C(F)(F)F)cc3)c2O[C@@H]1CN(C)CC1CC1 | 27 | / | 2 | /
O=C(CSc1nc(-c2ccccc2)c(-c2ccccc2)o1)Nc1nncs1 | 102* | -7 | -2 | /
COc1ccc(S(=O)(=O)N(C)C[C@H]2OCCCC[C@@H](C)Oc3ccc(NS(C)(=O)=O)cc3C(=O)N([C@@H](C)CO)C[C@@H]2C)cc1 | / | / | 0 | /
O=C(NCCc1ccccc1)c1n[nH]c2ccccc12 | -4 | 63 | 24 | 52*
N#Cc1cccc(Cn2nnc(-c3ccccc3)n2)c1 | 3 | 30 | 24 | 0
Oc1ccc(/C=N/Nc2ccc(C(F)(F)F)cn2)c(O)c1 | / | -1 | / | 5

Compound activity from PubChem BioAssay.
